Assay outcomes deposited in PubChem BioAssay by Buhrlage Lab, Dana-Farber Cancer Institute and Novartis Institutes for BioMedical Research (Cambridge, Mass).
Rows were chosen to be rich in hits. Some 6.8% of all compounds tested hit in one or more screens of this group.
USP7 block: inhibitors of human USP7 deubiquitinase. Ubiquitin carboxyl-terminal hydrolase 7 (Homo sapiens), Q93009. purified USP7, Ub-rhodamine cleavage fluorescence. inhibition, % at 20 µM. AID 1645854, 2021. hit rate 0.3% among 47,000
UCHL1 inh: inhibitors of human UCHL1 deubiquitinase | Ubiquitin carboxyl-terminal hydrolase isozyme L1 (Homo sapiens), P09936 | hit rate 0.2% among 47,000 | purified UCHL1, Ub-rhodamine cleavage fluorescence | inhibition, % at 20 µM | AID 1645859, 2021
USP28 inh: inhibitors of human USP28 deubiquitinase. Ubiquitin carboxyl-terminal hydrolase 28 (Homo sapiens), Q96RU2. purified USP28, Ub-rhodamine cleavage fluorescence, 30 min. inhibition, % at 25 µM. hit rate 3% among 47,000. AID 1645857, 2021
USP10 inh: inhibitors of human USP10 deubiquitinase. inhibition, % at 20 µM. Ubiquitin carboxyl-terminal hydrolase 10 (Homo sapiens), Q14694. AID 1645856, 2021. purified USP10, Ub-rhodamine fluorescence, 60 min. hit rate 1.1% among 47,000
USP8 inh: inhibitors of human USP8 deubiquitinase. Ubiquitin carboxyl-terminal hydrolase 8 (Homo sapiens), P40818. purified USP8, Ub-rhodamine cleavage fluorescence, 30 min. inhibition, % at 20 µM. AID 1645853, 2021. hit rate 4.2% among 47,000
OTUD3 inh: inhibitors of human OTUD3 deubiquitinase; purified OTUD3, Ub-rhodamine fluorescence, 2 h; hit rate 0.7% among 47,000; OTU domain-containing protein 3 (Homo sapiens), Q5T2D3; inhibition, % at 25 µM
A number is an active result; n = inactive; x = not tested or not shown. No stated cut-off is given here; in the data, active means inhibition above about 30%; inactive means the rest.

SMILES	USP7 block	UCHL1 inh	USP28 inh	USP10 inh	USP8 inh	OTUD3 inh
CC(C)c1cc2c(c(O)c1O)[C@@]13CCCC(C)(C)[C@@H]1C[C@@H]2OC3=O	n	n	33	n	n	n
Cc1ccccc1NS(=O)(=O)c1cc2[nH]c3c(c2cc1C)C(=O)CCC3	n	n	57.1	n	40.3	n
CC(C)n1ccnc1CN1CCN(C2CCOCC2)CC(C(N)=O)C1 (centres undefined)	n	n	n	n	n	n
COc1cccc(CNC(=O)c2nc3c(s2)CCNCC3)c1	n	n	n	n	53.7	n
CCOCC1CN(S(=O)(=O)c2ccc(C)cc2)Cc2ccnn2C1 (centres undefined)	n	n	n	n	n	n
N#Cc1ccc(Cl)cc1NC(=O)COC(=O)c1n[nH]c2ccccc12	n	n	n	n	34.3	n
Cc1c(OCC(=O)NCC(=O)N2CCC3(O)CCCCC3C2)ccc2c3c(c(=O)oc12)CCCC3 (centres undefined)	n	n	n	n	n	41.0
Cc1nc(C)c(C(=O)N2CCCC2c2nc(C(C)C)cc(=O)[nH]2)s1 (centres undefined)	n	n	n	n	n	n
CCOC(=O)c1ccc(NC(=O)COc2cccc3c2CCN(Cc2cccnc2)C3=O)cc1	n	n	32	n	n	n
Cc1cc(C)nc(SCC(=O)N(Cc2ccco2)C2(C(=O)Nc3c(C)cccc3C)CCCCC2)n1	n	n	n	n	n	57
Cc1cccc(-n2nnc3c(=O)n(CC(=O)Nc4ccc5c(c4)OCO5)cnc32)c1	n	n	n	n	31.4	n
N#Cc1cccc(NC(=O)COC(=O)c2n[nH]c3ccccc23)c1	n	n	n	31.3	n	n
Cc1nn2c(C)c(C(=O)NCc3ccc(N(C)C)cc3)cnc2c1-c1ccccc1	n	n	n	n	n	n
Fc1cccc(Cl)c1CN1CCN(C/C=C/c2ccccc2)CC1	n	n	n	n	n	n
CCOC(=O)Nc1nc2c(s1)CN(C(=O)c1ccccc1Cl)CC2	n	n	n	n	n	n
COc1ccc(COc2ccc3c(C)c(CC(=O)N4CC[C@@]5(O)CCCC[C@H]5C4)c(=O)oc3c2)cc1	n	n	n	61.9	33.5	n
O=C(C1CCCC1)N1Cc2ccccc2CC2(CCN(Cc3cccnc3)C2)C1 (centres undefined)	n	n	n	n	n	n
CCOC(=O)c1ccc(-n2nnnc2C2(Nc3ccc(NC(C)=O)cc3)CCCCC2)cc1	n	n	n	n	n	n
Cc1ccc(CNC(=O)c2ccc(N3C(=O)C(C)CS3(=O)=O)cc2)cc1 (centres undefined)	n	n	n	n	n	n
COc1ccc2c(Sc3ccc(C)cc3)c(C(=O)N3CCCCC3)[nH]c2c1	n	n	n	n	n	n
CCc1cc2c(cc(C(=O)OC)n2CC(=O)Nc2ccccc2F)s1	n	n	n	n	n	n
Cc1ccc(CC(=O)NCC(=O)Nc2nc3ccccc3[nH]2)cc1	n	n	n	n	n	n
CCOC(=O)c1cc2c(=O)n3ccccc3nc2n(Cc2ccco2)c1=NC(=O)COc1ccc2ccccc2c1	n	43	n	n	n	n
CN1C(=O)OC[C@@H]2CCN(C(=O)NCCC(=O)O)C[C@H]21	n	n	n	n	n	n
O=C(Cn1c(=O)n(Cc2ccco2)c(=O)c2ccc(C(=O)NC3CCCC3)cc21)NCc1ccco1	n	n	n	n	45	n
SMILES	USP7 block	UCHL1 inh	USP28 inh	USP10 inh	USP8 inh	OTUD3 inh
Cc1ccc(NC2=NC(c3ccccc3)(C(F)(F)F)C(C#N)=C3C=CC=CN23)cc1 (centres undefined)	n	n	n	n	63	n
Cc1nnc(-c2ccc3ccn(CC(=O)N4CCCc5ccccc54)c3c2)o1	n	51	x	85	91	n
CC(=O)N1CCC(C(=O)Nc2ccc(F)cc2)(N(Cc2ccc(C)cc2)C(=O)c2ccc(C#N)cc2)CC1	n	n	n	n	n	n
NS(=O)(=O)c1ccc(NC(=O)c2sccc2Oc2ccc(F)cc2[N+](=O)[O-])cc1	n	n	32	n	n	n
Cc1ccc(F)cc1NC(=O)CN1C(=O)C2CCCN2C(=O)c2ccc(F)cc21 (centres undefined)	n	n	n	n	n	n
O=S(=O)(c1ccc2c(c1)OCCCO2)N1CCN(Cc2nc3ccccc3o2)CC1	n	n	n	n	n	n
Cc1c(OCc2ccccc2)noc1C1CCN(C(=O)CCN)CC1	n	n	41	n	n	n
Cc1ncc2c(=O)n(CCOc3ccc(F)cc3)c(=O)n(C)c2n1	n	n	n	n	n	n
Cc1cccc(S(=O)(=O)Nc2ccc(N3CCN(C)CC3)c(C(=O)O)c2)c1	n	n	n	n	89	n
CCOC(=O)c1ccc(NC(=O)c2ccc(SCCN3CCOCC3)nc2)cc1	n	n	n	n	n	n
O=C(CCCn1c(=O)[nH]c2cc(Cl)ccc2c1=O)N1CCc2ccccc2C1	n	n	n	n	69	n
Cc1cccc(NC(=O)c2nnn(-c3ccccc3Cl)c2C)c1C	n	n	39	n	n	n
COc1ccc(N2C(=O)c3cc4ccccc4n3CC2(C)C(=O)NC2CCCC2)cc1 (centres undefined)	n	n	n	n	31	n
COc1cc2c(cc1OC)-c1cc(Oc3ccc4cccnc4c3)nc(=O)n1CC2	n	n	n	n	35	n
N#Cc1ccc(NC(=O)Nc2cccn(Cc3ccc(F)cc3)c2=O)cc1	n	n	84	37	95	n
COc1ccc2cc3n(c2c1)CC(C)(C(=O)NC1CCCC1)N(Cc1ccc(C)cc1)C3=O (centres undefined)	n	n	n	n	n	n
CCOc1ccc2c(c1)c(=O)c(C(=O)c1ccccc1)cn2CC(=O)Nc1ccccc1	n	n	n	n	43	n
Cc1ccc2nc(CCc3ccc(NS(=O)(=O)c4cccc(Cl)c4)cc3)[nH]c2c1	n	n	37	n	n	n
COCCn1ccc2nc(C)c(C(=O)Nc3ccc4c(c3)OCO4)cc2c1=O	n	n	n	n	75	n
CC(C)CNc1ncnc2c1sc1nc(-c3ccccc3)c3c(c12)CCC3	n	n	n	n	39	n
Cc1cc(C)nc(NCCC(=O)N2CCC3(CC=CCOC3)CC2)n1	n	n	n	n	n	n
COc1ccc(C(=O)Nc2ccc3c(c2)OCCCO3)cn1	n	n	32	n	n	n
N#Cc1nc(Cc2ccccc2)oc1N1CCN(c2ccccc2)CC1	n	n	n	n	n	n
Cc1ccccc1N(C(=O)c1nc2nccc(C)n2n1)c1nc2ccccc2s1	n	n	n	n	n	n
COc1ccc(CN(CC(=O)NC(C)(C)C)C(=O)CCC(=O)Nc2ccccn2)cc1	n	n	n	n	n	n
COc1ccc(Oc2cc3n(c(=O)n2)CCc2cc(OC)c(OC)cc2-3)cc1	n	n	n	n	n	n
CC1(C)Cc2c(sc3nc(SCc4ccccc4)nc(NC4CCCCC4)c23)CO1	n	n	n	n	n	n
CN1[C@@H](CCC(=O)N2CCC(O)CC2)CNC(=O)[C@@H]2[C@H]1CCN2Cc1ccc(O)cc1	n	n	43	n	66	n
